High-throughput results: PubChem BioAssay, several laboratories
Cl transport mod – KCC2 cotransporter modulators, thallium flux, primary screen, cell-based, HEK293 KCC2, FluoZin-2 fluorescence, MLSMR | Solute carrier family 12 member 5 (Homo sapiens), Q9H2X9 | KCC2 cells, thallium flux FluoZin-2 fluorescence | B-score of Tl+ flux slope (higher = more flux/activation; lower = inhibition) at 10 µM | hit rate 2.2% among 190,000 | AID 1456, 2008;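 active = thallium flux slope and its plate-corrected score both differing from the plate sample mean at a set confidence after two filtering rounds, in either direction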;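 also: slope of fluorescence scaled to starting intensity during 10 to 20 s after thallium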
Efflux pump inh – inhibitors of Candida efflux pumps in yeast, primary screen, S. cerevisiae, Nile Red, multiplex. S. cerevisiae Candida pump triplex. inhibition, % at 10 µM. hit rate 0.44% among 330,000. AID 485275, 2010;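 active = plate passing quality check with inhibition over a set limit, or well fluorescence over plate mean plus 4 SD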;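 also: Nile Red retained in pooled yeast measured as flow cytometry median fluorescence; 0% = buffer negative control and 100% = Enniatin B positive control; higher means more Nile Red kept so more efflux inhibition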
PHOSPHO1 inh – PubChem AID 1565. Phosphoethanolamine/phosphocholine phosphatase (Homo sapiens), Q8TCT1. recombinant PHOSPHO1, absorbance phosphatase assay. inhibition, % at 13.3 µM. hit rate 1.1% among 290,000; in the data active = inhibition above about 60%
H9c2 protect – cardioprotection against H2O2-induced cell death, primary screen, uHTS, H9c2 cells, ATPLite luminescence. AID 588492, 2011. protection from H2O2 cell death, % at 20 µM. hit rate 0.63% among 360,000. H9c2 cardiomyocytes, H2O2 injury protection, 2 h;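 active = compounds giving at least 50% protection of heart cells from peroxide-induced death in the single-dose screen, raw or plate-pattern-corrected value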;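 also: 0% = DMSO wells with peroxide and 100% = DMSO wells without peroxide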
Calb FLC – C. albicans growth inhibition with fluconazole, primary screen, CaCi-2 strain, Alamar Blue fluorescence. C. albicans CaCi-2 (fluconazole-resistant clinical isolate) + fluconazole, 48 h. growth inhibition, % (no concentration beside the values). hit rate 0.57% among 300,000. AID 1979, 2009;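 active = growth inhibition above about 58% in most replicates, limit read from the data, passing the limit was not always enough; inconclusive = exactly half the replicates above a set limit; inactive = most replicates below a set limit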;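 also: all wells also contain fluconazole at 8 µg/ml as a sub-toxic cotreatment; 0% = median of DMSO wells and 100% = median of geldanamycin control wells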
KCC2 secondary – KCC2 modulators in sodium-free buffer, confirmation, cell-based, HEK293 KCC2, thallium flux, secondary assay; normalised thallium flux (F/F0 slope) at 10 µM; FluoZin2 fluorescence; active compounds read high; hit rate 15% among 3,700; shares compounds with Cl transport mod;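 active = thallium flux slope above the same plate's solvent-only control mean plus 3 SD; inconclusive = the two replicate wells disagree; inactive = no significant difference from solvent-only control wells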
KCC2 bumet counter – thallium flux persisting under bumetanide in KCC2 cells, confirmation, counter-screen for KCC2 modulator project, cell-based, HEK293 KCC2, FluoZin2, secondary assay 3; shares compounds with Cl transport mod; HEK293-KCC2 + bumetanide/ouabain; active compounds read high; normalized thallium flux at 10 µM; hit rate 49% among 3,700; AID 1714, 2009;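 active = thallium entry rate above the same plate's blocked-transporter control wells by more than 3 SD; inconclusive = the two repeat wells disagree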;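 also: raw slope of fluorescence over initial fluorescence between 10 and 20 s after thallium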
KCC2 secondary2 – KCC2 modulators without ouabain present, confirmation, cell-based, HEK293 KCC2, thallium flux, FluoZin2, secondary assay 2 | shares compounds with Cl transport mod | thallium flux FluoZin2 fluorescence; actives lie on both sides; F/F0 rise rate, 10–20 s post-thallium | normalized thallium flux at 10 µM | hit rate 23% among 3,700;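 active = thallium flux slope more than 3 SD above or below the plate's solvent-only control mean, mostly below; inconclusive = the two repeat wells disagreed; inactive = no significant shift from solvent-only controls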;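 also: raw slope with 0.1% DMSO as baseline and bumetanide as block control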
HEK293 Tl flux – thallium flux modulation in parental HEK cells, confirmation, counter-screen for KCC2 modulator project, cell-based, counterscreen 1; shares compounds with Cl transport mod; HEK293 parental cells, thallium flux FluoZin2, ouabain; baseline-ratio fluorescence slope, 10–20 s after thallium; thallium flux rate (normalised fluorescence) at 10 µM; hit rate 46% among 3,700; AID 1716, 2009;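 active = thallium flux rate significantly above the same plate's solvent-only control wells, beyond their mean plus 3 SD; inconclusive = the two replicate wells gave conflicting results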
KCC2 retest ouab – KCC2 inhibitors and activators, ouabain retest, confirmation, HEK-KCC2 cells; AID 1717, 2009; raw Tl+ flux slope (below DMSO = inhibition, above = activation) at 10 µM; HEK293-KCC2, thallium flux FluoZin2 fluorescence; bidirectional: low = inhibitor, high = activator; shares compounds with Cl transport mod; hit rate 48% among 3,700;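 active = thallium flux slope beyond 3 SD from same-plate DMSO control mean in most replicates, usually higher, sometimes lower; inconclusive = repeat tests gave conflicting results; inactive = no significant difference from controls in most replicates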;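 also: slope of initial-normalized fluorescence between seconds 10 and 20 after thallium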
HEK counter2 – native HEK Tl+ uptake effects, second counter-screen – HEK cells, counterscreen 2, counter-screen for KCC2 modulator project, confirmation; shares compounds with Cl transport mod; HEK293 parental, thallium flux FluoZin-2 fluorescence slope; thallium flux slope at 10 µM; hit rate 33% among 3,700; AID 1718, 2009;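 active = thallium flux slope above the same plate's solvent-control mean plus 3 SD in both duplicate wells; inconclusive = duplicate wells that disagreed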;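 also: run without ouabain in cells lacking the KCC2 cotransporter; slope of fluorescence scaled to its starting value between 10 and 20 s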
* marks the source's active call; other numbers are inactive results. Hits are enriched below; roughly 3.3% of the tested compounds scored in any of these assays.

What do the screens show for `CCn1c(=O)n(CC)c2cc(S(=O)(=O)N3CCC(c4ccccc4)CC3)ccc21`?
Efflux pump inh: 0.2; PHOSPHO1 inh: -31.3; H9c2 protect: -15.0; Calb FLC: 34.9; KCC2 secondary: 0.00617; KCC2 bumet counter: 0.00469; KCC2 secondary2: 0.0245*; HEK293 Tl flux: 0.00705; KCC2 retest ouab: 0.0169*; HEK counter2: 0.0102

How did O=C(Cc1ccc(Cl)cc1)Nc1ccccc1N1CCN(C(=O)c2ccccc2)CC1 do in these assays?
Efflux pump inh: 1.3; PHOSPHO1 inh: 33.4; H9c2 protect: 11.1

What do the screens show for `Cn1nnnc1SCC1=C(C(=O)O)N2C(=O)[C@@H](NC(=O)[C@H](O)c3ccccc3)[C@H]2SC1`?
Cl transport mod: -0.779; Efflux pump inh: 0.0; PHOSPHO1 inh: -1.4; H9c2 protect: 0.8

Results for COc1ccc(OC)c(NC(=O)C(Sc2ccccc2)c2ccccc2)c1 (centres undefined) ?
Efflux pump inh: 0.3; PHOSPHO1 inh: 1.9; H9c2 protect: -23.5; Calb FLC: -10.7; KCC2 secondary: 0.0157; KCC2 bumet counter: 0.00355; KCC2 secondary2: 0.0301; HEK293 Tl flux: 0.00698; KCC2 retest ouab: 0.0165; HEK counter2: 0.00937

Results for CCCCC(c1nnnn1CC1CCCO1)N1CCN(c2nc3ccccc3s2)CC1 (centres undefined) ?
Cl transport mod: -4.11*; PHOSPHO1 inh: 37.2; H9c2 protect: -1.6; Calb FLC: 7.8; KCC2 secondary: 0.00586; KCC2 bumet counter: 0.00406; KCC2 secondary2: 0.0229*; HEK293 Tl flux: inconclusive; KCC2 retest ouab: 0.0123*; HEK counter2: 0.0095

What do the screens show for `O=S(=O)(NC1CCCC1)c1cccc(S(=O)(=O)N2CCC(n3nnc4ccccc43)CC2)c1`?
Efflux pump inh: -0.2; PHOSPHO1 inh: 23.6; H9c2 protect: -8.9; Calb FLC: -28.2; KCC2 secondary: 0.0178; KCC2 bumet counter: 0.00475; KCC2 secondary2: inconclusive; HEK293 Tl flux: 0.00666; KCC2 retest ouab: 0.0133; HEK counter2: 0.00997

Results for c1ccc2c(c1)nnn2Cc1nnc2sc(-c3ccc4c(c3)OCCO4)nn12 ?
Cl transport mod: 0.0224; Efflux pump inh: 0.1; PHOSPHO1 inh: 48.2; H9c2 protect: 5.6; Calb FLC: 6.6

What do the screens show for `O=C(NC(=S)Nc1ccc(N2CCN(C(=O)c3ccccc3)CC2)cc1)c1cccs1`?
Cl transport mod: 3.38*; Efflux pump inh: 0.0; PHOSPHO1 inh: 29.9; H9c2 protect: -5.5; Calb FLC: -8.2; KCC2 secondary: 0.0103; KCC2 bumet counter: 0.00968*; KCC2 secondary2: 0.0333; HEK293 Tl flux: 0.0105*; KCC2 retest ouab: 0.0203; HEK counter2: 0.0117

Results for COC(=O)c1cccc(C23CC4(C2)[C@H](CN(Cc2cccnc2)[C@@H]4c2ccccc2)C3c2ccc(C(F)(F)F)cc2)c1 (some centres undefined) ?
Cl transport mod: -3.21*; Efflux pump inh: 0.2; PHOSPHO1 inh: 30.9; Calb FLC: 6.6; KCC2 secondary: inconclusive; KCC2 bumet counter: 0.0085*; KCC2 secondary2: 0.0318; HEK293 Tl flux: 0.00872; KCC2 retest ouab: 0.0224; HEK counter2: 0.0106
